According to the supplement of paper PMC3334620:
The full ranking holds about 33,000 sequences; the median of “E-score (-0.5 to 0.5)” is about -0.015, and the highest 2% start at about 0.3. This excerpt belongs to a sample that is enriched for the highest values.

Biological target: T1, Abf1 (UniProt P14164)
T1 sequence: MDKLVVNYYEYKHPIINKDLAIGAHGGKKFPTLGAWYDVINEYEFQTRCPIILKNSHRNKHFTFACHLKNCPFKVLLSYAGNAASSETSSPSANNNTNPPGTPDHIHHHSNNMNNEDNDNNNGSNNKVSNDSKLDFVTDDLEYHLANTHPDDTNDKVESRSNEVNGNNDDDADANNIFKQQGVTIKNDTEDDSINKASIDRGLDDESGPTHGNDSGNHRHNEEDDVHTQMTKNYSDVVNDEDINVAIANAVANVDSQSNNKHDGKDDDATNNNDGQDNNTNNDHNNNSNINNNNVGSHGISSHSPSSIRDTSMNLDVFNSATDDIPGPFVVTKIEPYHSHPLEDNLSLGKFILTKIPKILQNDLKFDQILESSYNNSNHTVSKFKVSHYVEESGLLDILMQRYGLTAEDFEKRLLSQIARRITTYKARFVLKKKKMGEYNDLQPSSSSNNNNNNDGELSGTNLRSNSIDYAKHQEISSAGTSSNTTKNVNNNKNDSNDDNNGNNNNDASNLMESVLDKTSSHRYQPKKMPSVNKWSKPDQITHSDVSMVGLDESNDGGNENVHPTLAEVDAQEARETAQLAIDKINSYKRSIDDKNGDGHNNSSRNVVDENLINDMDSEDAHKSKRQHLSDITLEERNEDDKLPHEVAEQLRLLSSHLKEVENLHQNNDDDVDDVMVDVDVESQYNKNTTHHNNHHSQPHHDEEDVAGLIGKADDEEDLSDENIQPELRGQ
Assay: PBM E-score (8-mer binding enrichment) (E-score (-0.5 to 0.5)); higher = stronger / more preferred TF binding
Settings: protein concentration: 200 nM; construct: GST-full length
Experimental: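 Universal 'all 10-mer' protein binding microarrays (Agilent AMADID 015681) probed with GST-tagged S. cerevisiae TFs (full-length or DBD) made by in vitro transcription/translation (PURExpress), about 100-200 nM. Bound TF was detected with fluorescent anti-GST. Each ungapped 8-mer (which stands for itself and its reverse complement) is scored by the PBM enrichment score (E-score), a modified Wilcoxon-Mann-Whitney statistic from -0.5 to +0.5, computed with the Universal PBM Analysis Suite. Scale: above 0.35 generally sequence-specific binding.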

Sequence | PBM E-score
AAGGACCC | -0.134
ATGTCAGG | -0.133
GGACGAAC | 0.323
AATCGTCA | 0.334
ATGTGATG | 0.0498
AGGTCACC | 0.282
CGTACAAC | 0.276
TCGTAGAA | 0.393
ATGATAGC | 0.24
CCTTAAGC | -0.123
ACATCACT | 0.415
GCGACGAC | 0.098
ATCGTATC | 0.242
CGTTATCA | 0.205
AAAGAACT | 0.0334
AGACTTTG | 0.0104
ATGATCCA | 0.0885
CTTACGAC | 0.103
ACATCACA | 0.183
GATGACGA | 0.265
AGGACAAT | 0.125
ATCACGAC | 0.363

Sequence | PBM E-score
GCGTGCGA | -0.0331
CATATAAG | 0.0553
ACCCGTAA | 0.0373
ACGATCGG | 0.168
CGATGACA | 0.319
GCTGATAA | 0.0596
CATGATCG | 0.0839
CCATACGG | 0.281
AGGTAATG | 0.0091
ACTATGGA | -0.013
GTTGAGAA | 0.098
GGAGAGCA | -0.253
AAGGCGGC | -0.00603
ACCATAGA | -0.0622
ATAGATCA | 0.267
GGATATAC | -0.053
ACGATGGG | -0.08
TAAGGAAA | -0.0606
CCCTTAGG | -0.0737
GTGTACTA | 0.165
AATCATCG | 0.179
AATGTCGT | 0.302

Sequence | PBM E-score
GTGGTGTA | -0.0517
GCTTTTTA | 0.0686
CTTTCGTC | 0.191
ACGCACGA | 0.389
AAACGATC | 0.286
GAACACAA | -0.0576
CGTATTTC | 0.316
CCGCACGA | 0.376
AGGATCAT | 0.0179
CGTCGTGA | 0.351
AACATCAC | 0.283
GCGTGCAC | -0.0221
CGACGGTA | 0.322
AACGACGT | 0.19
GTCACGAA | 0.402
GAACGCGC | 0.0459
AATGGGTG | -0.0386
ATCATACC | 0.205
TAATACGA | 0.337
AAGCACCC | -0.201
CTACACGA | 0.247
AAGATCAC | 0.325

Sequence | PBM E-score
CAGCAGAG | -0.263
TTCATAAA | 0.0402
TAGTGAGA | 0.0964
CACCACGA | 0.202
AGCGGACT | -0.23
CGATATCG | 0.372
AGTGTTCA | -0.11
GGCCGTAA | 0.121
AATTTATA | 0.191
CGTCTTTA | 0.301
AGAGACCC | -0.221
CCACGACA | 0.0558
AACAGCCC | -0.373
ACGATCAC | 0.274
AAATTGGC | -0.0692
ACATATCA | 0.341
AGTGATGA | 0.366
CCGTACCC | 0.267
AACACGAA | 0.205
CTCGTTTA | 0.0984
